Results published in PubChem BioAssay (NCATS).
A number with no mark means an inactive call. Calls of active or inactive are those of the source. The call rests on the fitted dose curve; in most records, active means well fitted inhibition curve with a large enough effect; inconclusive means small, poorly fitted or top-dose-only effect; inactive means flat fitted curve, though single readings scatter.

Tested on: Nanoluciferase (engineered Oplophorus gracilirostris luciferase)
Experiment: Primary Nanoluciferase (NLuc) qHTS assay for identification of artifact compounds. (AID 1845222);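 on activity, negative = inhibition: 0% = DMSO and -100% = no enzyme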
Settings: NLuc-conditioned medium, Nano-Glo luminescence, 5 min; series mostly up to 54.1 µM; activity, negative = inhibition: at the top concentration
In short: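 Compounds are pinned into diluted (1:55) conditioned medium of NLuc-expressing S16 cells and held 15 min at room temperature protected from light. Nano-Glo substrate follows, and luminescence is read 5 min later.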
Potency means the concentration at half of the fitted maximal effect.

Q: For C=C1C(=O)O[C@@H]2C[C@@H](C)[C@]34C[C@]5(C(=O)O[C@H]6CC(C)=C([C@H](C)CCCO)[C@H](OC(=O)C(C)CC)[C@H]65)[C@@H](C(C)=C3C[C@@H]12)[C@H]4OC(C)=O (stereo partly specified), which “activity, negative = inhibition” value is on record?
A: -4.06% [at 25.7 µM]

Q: Which “activity, negative = inhibition” value does the source give for COc1ccccc1-c1c[nH]c2ncc(-c3cncc(C(=O)N(C)C)c3)cc12 here?
A: 1.73%

Q: With Fc1ccccc1CNCc1ccc(-c2ccnc3[nH]ccc23)cc1 as the compound, how does the “activity, negative = inhibition” value read?
A: 3.68%

Q: Which Potency does the source give for CCCCc1nc(C)c(CC(=S)N(C)C)c(=O)n1Cc1ccc(-c2ccccc2-c2nn[nH]n2)cc1 here?
A: 16.9 µM (active)

Q: How did the “activity, negative = inhibition” value turn out when Clc1ccccc1CNCC1CCC(CNCc2ccccc2Cl)CC1 (stereo unspecified) was run?
A: 3.84%

Q: How did the “activity, negative = inhibition” value turn out when CNc1nc(-c2ccc3c(N)n[nH]c3c2)cc(N2CC(C(=O)NC3CCCCC3)CCC2C)n1 (stereo unspecified) was run?
A: 0.301%

Q: Which “activity, negative = inhibition” value does the source give for CC[C@H]1OC(=O)[C@H](C)[C@@H](O[C@H]2C[C@@](C)(OC)[C@@H](O)[C@H](C)O2)[C@H](C)[C@@H](O[C@@H]2O[C@H](C)C[C@H](N(C)C)[C@H]2O)[C@](C)(O)C[C@@H](C)/C(=N/OCOCCOC)[C@H](C)[C@@H](O)[C@]1(C)O here?
A: 4.73%

Q: How did the “activity, negative = inhibition” value turn out when C[C@@H](CN1CCC(n2c(=O)[nH]c3cc(Cl)ccc32)CC1)NC(=O)c1ccc2ccccc2c1 was run?
A: -0.323%

Q: For CN(C)CC(=O)Nc1ccc2[nH]c(=O)c3ccccc3c2c1, which “activity, negative = inhibition” value is on record?
A: -3.69%

Q: With C=C1C(=O)O[C@@H]2/C=C(/C)CC3C=C(C[C@H](OC(=O)/C(C)=C\C)[C@@H]12)C(=O)O3 (stereo partly specified) as the compound, how does the “activity, negative = inhibition” value read?
A: -10.5%

Q: COc1ccc2c(c1)CN(C(=O)CCN1CCC(Cc3ccccc3)CC1)CCS2 was tested. Which “activity, negative = inhibition” value did it give?
A: -1.17% [at 25.7 µM]

Q: For COc1ccc(-c2nc(-c3cc(C(F)(F)F)cc(C(F)(F)F)c3)n(Cc3ccc(C(N)=O)cc3)c2-c2ccc(OC)cc2)cc1, which “activity, negative = inhibition” value is on record?
A: -3.8%

Q: With CNc1cc(OC)c(C(=O)N[C@@H]2CCN(Cc3ccccc3)[C@@H]2C)cc1Cl as the compound, how does the “activity, negative = inhibition” value read?
A: -0.171%

Q: With CC(=O)Nc1ccc(C(=O)Nc2ccccc2N)cc1 as the compound, how does the “activity, negative = inhibition” value read?
A: -1.98% [at 25.7 µM]

Q: With CCOC(=O)CCC(=O)O[C@H]1[C@H](O[C@@H]2[C@@H](C)[C@H](O[C@H]3C[C@@](C)(OC)[C@@H](O)[C@H](C)O3)[C@@H](C)C(=O)O[C@H](CC)[C@@](C)(O)[C@H](O)[C@@H](C)C(=O)[C@H](C)CC2(C)O)O[C@H](C)C[C@@H]1N(C)C (stereo partly specified) as the compound, how does the “activity, negative = inhibition” value read?
A: -0.602%

Q: For C=C(C(=O)O)C1CC2=C(C)C(=O)CC2C(C)CC1O (stereo unspecified), which “activity, negative = inhibition” value is on record?
A: 3.7%

Q: With CCC(=O)Nc1cccc(Oc2nc(Nc3ccc(N4CCN(C)CC4)cc3OC)ncc2Cl)c1 as the compound, how does the “activity, negative = inhibition” value read?
A: -0.722%

Q: How did the “activity, negative = inhibition” value turn out when Cc1cc(CN)cc(C)c1NC(=O)c1ccc(-c2cc(Cl)ccc2Cl)o1 was run?
A: -10.8%

Q: Which “activity, negative = inhibition” value does the source give for C=C1C(=O)O[C@@H]2C[C@@]3(C)CCC[C@H](C)C3=C[C@H]12 here?
A: 0.67%

Q: How did the “activity, negative = inhibition” value turn out when C=C1C(=O)O[C@@H]2[C@H]1[C@H](O)C[C@]1(C)[C@@H](O)CC=C(C)[C@@H]21 was run?
A: 4.28%

Q: How did the “activity, negative = inhibition” value turn out when CC(C)c1ccc(NC(=O)C(c2ccccc2)N(C)C(=O)Cc2c[nH]c3ccccc23)cc1 (stereo unspecified) was run?
A: -4.28%

Q: O=C(Nc1cccc(C(F)(F)F)c1)c1ccccc1NCc1ccncc1 was tested. Which “activity, negative = inhibition” value did it give?
A: 4.3%

Q: For Cc1cc(C)c(NC(=O)N(Cc2ccc3c(c2)Cc2ccccc2-3)C2CCCCCC2)c(C)c1, which “activity, negative = inhibition” value is on record?
A: -0.056%

Q: Which “activity, negative = inhibition” value does the source give for CN(Cc1ccc(C(=O)O)cc1)c1ccc(OCc2c(-c3c(Cl)cccc3Cl)noc2C2CC2)nc1C(F)(F)F here?
A: -2.33%

Q: For C[N+]1(C)[C@@H]2CC[C@H]1CC(OC(=O)C(O)c1ccccc1)C2 (stereo partly specified), which “activity, negative = inhibition” value is on record?
A: 2.97%

Q: For CC1CCN(c2cc(NC(=O)c3ccccc3)ncn2)CC1, which “activity, negative = inhibition” value is on record?
A: -13.6%

Q: With CCOc1ccc(-c2nc(-c3cccc4c3CCC4NCCO)no2)cc1OCC (stereo unspecified) as the compound, how does the “activity, negative = inhibition” value read?
A: 4.31%

Q: Which “activity, negative = inhibition” value does the source give for CCC(=O)c1cc(-c2ccc(Cl)cc2)n(-c2ccc(S(N)(=O)=O)cc2)c1C here?
A: -5.26%

Q: For COc1cc2nc(-c3cc(F)ccc3O)nc(N[C@@H]3CNC[C@H]3C(C)(C)O)c2cc1OC, which “activity, negative = inhibition” value is on record?
A: 0.213%

Q: With COc1cccc(NC[C@@H](O)Cn2c3ccc(Br)cc3c3cc(Br)ccc32)c1 as the compound, how does the “activity, negative = inhibition” value read?
A: -13.6%

Q: Which “activity, negative = inhibition” value does the source give for O=C(/C=C/n1cnc(-c2cc(C(F)(F)F)cc(C(F)(F)F)c2)n1)NNc1cnccn1 here?
A: 2.58%

Q: Which “activity, negative = inhibition” value does the source give for COc1cc(-c2cc(-c3cccc(O)c3)cnc2N)cc(OC)c1OC here?
A: 1.38%

Q: COc1c(N2CC3CCCNC3C2)c(F)cc2c(=O)c(C(=O)O)cn(C3CC3)c12 (stereo unspecified) was tested. Which “activity, negative = inhibition” value did it give?
A: 0%

Q: How did the “activity, negative = inhibition” value turn out when COc1ccc(Cl)cc1[C@@]1(F)C(=O)Nc2cc(C(F)(F)F)ccc21 was run?
A: 1.6%

Q: For COc1ccc(-c2c(C)c(C(=O)NN3CCCCC3)nn2-c2ccc(Cl)cc2Cl)cc1, which “activity, negative = inhibition” value is on record?
A: -0.0759%

Q: With C[C@H](NC(=O)C(C)(C)Oc1ccc(C(F)(F)F)cn1)[C@@H](Cc1ccc(Cl)cc1)c1cccc(C#N)c1 as the compound, how does the “activity, negative = inhibition” value read?
A: -5.53%
